Bioassay records: PubChem, several laboratories
GalR3 antagonist = blocks the human galanin receptor 3; AID 651719; inhibition, % at 3 µM; HEK293 GalR3-CNG cAMP membrane potential fluorescence; galR3 body fused to GalR1 C-terminus; 360,000 compounds, 0.44% hits; O60755;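 active = inhibition above the screen-wide average plus 3 SD, cut at about 13% in these data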;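 note: forskolin and galanin both at EC90 stimulate the cells; cAMP rise reported by CNG channel membrane potential dye signal; 0% = forskolin plus galanin with DMSO and 100% = forskolin alone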
Target sequence (O60755 1-299 limits assumed): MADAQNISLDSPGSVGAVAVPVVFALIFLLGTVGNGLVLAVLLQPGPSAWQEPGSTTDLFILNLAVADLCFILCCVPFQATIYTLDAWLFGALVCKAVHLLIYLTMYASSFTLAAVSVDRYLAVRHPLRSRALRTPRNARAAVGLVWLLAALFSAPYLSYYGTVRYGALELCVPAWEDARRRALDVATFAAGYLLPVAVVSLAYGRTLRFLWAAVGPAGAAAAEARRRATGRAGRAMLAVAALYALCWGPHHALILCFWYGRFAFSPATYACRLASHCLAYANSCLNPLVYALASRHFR
HIF activator = HIF pathway transcriptional activation; U2OS HRE-luciferase reporter, luminescence; normalized: DMSO 0%, desferrioxamine 100%; activation, % at 7.5 µM (by protocol); 300,000 compounds, 0.32% hits; AID 1910;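 active = mean activation of at least 10% of the iron chelator positive control signal, with at least half of replicates also reaching 10%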
GAA850 FXN act = frataxin GAA850 promoter activation; HEK293 lucGAA850 FXN promoter luciferase reporter, 24 h; percent of 10 µM SAHA response; activation, % at 6 µM; 360,000 compounds, 0.56% hits;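 active = activation above the average of all compounds screened plus 3 SD, cutoff fixed separately per campaign, cut at about 7.5% in these data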;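 note: 0% = DMSO wells and 100% = 10 µM SAHA wells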
SMARCA2 act = increases SMARCA2 function in MMTV reporter cells | MG213 cells, MMTV-luciferase reporter, dexamethasone, overnight | activation, % at 9.1 µM | 370,000 compounds, 1% hits | AID 652017; in the data active = activation above about 7.8%;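 note: 0% = vehicle wells and 100% = reference activator wells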
Hsp70 activator = switches on Hsp70 transcription; HeLa Hsp70 promoter luciferase reporter, luminescence; scaled: vehicle 0, proteasome-inhibitor control 100%; activation, % at 10 µM; 200,000 compounds, 0.04% hits; AID 1203;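 active = activation above the mean across all tested compounds plus 3 SD, cutoff set per campaign, cut at about 5.5% in these data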;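 note: 100% = MG132 at 30 µM as the positive control and 0% = DMSO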
SMARCA2 act conf = SMARCA2 activation, confirmation screen. shares compounds with SMARCA2 act. MG213 cells, MMTV-luciferase with dexamethasone, luminescence, overnight; MG213 cells expressing E1A, Rb sequestered; DMSO wells 0%, reference activator 100%. activation, % at 9.1 µM. 3,500 compounds, 30% hits. AID 652260;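 active = activation above its plate's cutoff, the mean activation of tested wells plus 3 SD, cut at about 7.9% in these data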
GAL4-VP16 Luc = counter-screen for SMARCA2 activators: GAL4-VP16 luciferase reporter activation. shares compounds with SMARCA2 act. HEK293 GAL4-VP16 pG5luc reporter, luciferase luminescence; scaled: DMSO wells 0%, SAHA wells 100%. activation, % at 9.1 µM. 3,500 compounds, 41% hits. AID 686939;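 active = activation above the solvent-only control well mean plus 3 SD, averaged across control plates, cut at about 5.2% in these data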
Starred values were filed as active, the others as inactive; / = not tested or not shown. Shown are actives, neighbours in structure and some others; about 2.2% of the full set was active somewhere.

SMILES	GalR3 antagonist	HIF activator	GAA850 FXN act	SMARCA2 act	Hsp70 activator	SMARCA2 act conf	GAL4-VP16 Luc
O=C(COC(=O)c1ccccc1C(=O)c1ccc(Cl)c([N+](=O)[O-])c1)NC1CCCCCC1	-4	-2	-7	9.4*	0	-13	-1
COC(=O)CCN(Cc1ccc(OC)cc1OC)S(=O)(=O)c1ccccc1Br	-8	/	/	0	/	/	/
CNC(=O)c1ncoc1-c1ccc(Cl)cc1	-1	0	2	8.1*	/	0	0
COc1cc(/C=N/NC(=O)c2cccnc2)cc2c1OCO2	2	0	0	0	/	/	/
Cc1ccc(C(=O)Nc2cccnc2Cl)cc1Cl	-9	3	6	8.3*	/	9.1*	7.5*
N#Cc1nc(N2CCCCC2)nc(N2CCOCC2)n1	-2	0	-1	-5	0	/	/
COc1cc(/C=C2\COC/C(=C\c3ccc(O)c(OC)c3)C2=O)ccc1O	-1	-1	-9	13*	/	4	-1
Cn1nc(C(=O)NC2CCCCCC2)ccc1=O	-3	0	1	-3	0	/	/
COCC1CCN(Cc2nc(COc3ccccc3)no2)C1 (stereo not given)	1	1	-2	8.3*	0	-3	1
COCC(=O)N1CCC(C(=O)NCC2COc3ccccc3O2)CC1 (stereo not given)	/	/	/	-1	/	/	/
NC(=S)Nc1nc2ccccc2s1	4	6	3	16*	0	17*	5.5*
COc1ccc(-c2[nH]c(-c3ccccc3)nc2SCC(=O)Nc2nccs2)cc1	/	/	0	-2	0	/	/
c1coc(-c2nnc(NC3=NCCC3)o2)c1	-1	2	1	8.8*	0	3	5.4*
CSc1ccccc1NC(=O)c1cc(C(C)C)on1	-4	4	6	8.0*	0	3	7.9*
COc1ccccc1NC(=O)Nc1cccc(C)n1	-5	1	1	1	/	/	/
Cc1nc(-c2ccc([N+](=O)[O-])cc2)sc1C(=O)O	-4	0	3	9.6*	0	6	1
COc1ccc(C2=Nn3c(nnc3-c3ccccc3F)SC2)cc1OC1CCCC1	6	/	-5	17*	/	30*	20*
N/C(Cc1cccs1)=N\OC(=O)COc1ccccc1Cl	1	3	2	8.4*	0	4	6.8*
COC(=O)c1ccc(COc2cc(O)c3c(c2)OC(C)(C)CC3=O)cc1	-1	0	1	2	0	/	/
O=c1c2ccccc2sn1-c1ccc(F)cc1	-1	/	-3	7	/	/	/
COc1ccc2cc(-c3ccccc3)c(=O)oc2c1	-9	1	4	9.7*	/	3	9.2*
O=C(NCCc1ccccc1)OCc1cn(Cc2ccccc2C(F)(F)F)nn1	/	/	/	-5	/	/	/
CC(C)C(=O)Nc1ccc2nn(-c3ccccc3)nc2c1	-4	0	6	9.4*	0	6	20*
Cc1ccc(-c2nc(C)c(C(=O)O)s2)cc1	-1	1	3	11*	0	9.5*	7.4*
CC(C)c1ccc(C(=O)NN2C(=O)C3CCCCC3C2=O)cc1 (stereo not given)	-4	2	5	13*	0	9.3*	8.5*
SMILES	GalR3 antagonist	HIF activator	GAA850 FXN act	SMARCA2 act	Hsp70 activator	SMARCA2 act conf	GAL4-VP16 Luc
COc1ccc(NC(=O)c2cc3ccccn3n2)cc1	/	-1	0	10*	0	4	12*
CNC(=S)NNC(=O)c1sc2cc(C(F)(F)F)cnc2c1-c1ccccn1	-5	0	0	8.0*	0	1	2
CCCCNC(=O)C1CCN(Cc2ccc(OCc3ccccc3)c(OC)c2)CC1	-9	2	5	9.4*	/	2	6.2*
COc1ccc([C@@H]2[C@@H]3C(=O)N(C(C)(C)C)C(=O)[C@@H]3[C@]3(Cc4ccccc4)C(=O)N(c4cccc(Cl)c4)C(=O)N23)cc1	-2	1	2	2	/	/	/
CC(C)N1Cc2nnn(Cc3ccccc3)c2-c2cc(N3CCCC3)ccc2S1(=O)=O	/	/	/	-2	/	/	/
Cc1cccn2c(=O)c3cc(C(=O)NC4CCCC4)c(=N)n(C4CCCCC4)c3nc12	-8	-1	0	8.2*	/	8.3*	-1
N#Cc1c(N2CCCCC2)nc(N)c2c(N)nc3c(c12)CC(CCl)O3 (stereo not given)	-6	1	-1	-3	0	/	/
Cc1ccsc1/C=C/c1ccc2ccccc2n1	-4	-3	6	4	0	/	/
COCCNC(=O)CN1CCCCCC1	-4	0	3	8.3*	0	2	1
COC(=O)[C@]12C[C@H](CC(=O)NCCc3ccccc3OC)C(=O)N(Cc3ccc(Cl)cc3Cl)C1=C[C@H](C(C)C)O[C@@H]2C1CC1	/	/	/	-3	/	/	/
O=[N+]([O-])c1cccc(-c2noc(-c3cccs3)n2)c1	-1	4	2	11*	/	5	4
C=CCn1c2ccccc2c2nnc(SCCN3CCCCC3)nc21	-7	1	2	1	/	/	/
N#Cc1ccc(Cn2nnc(-c3ccc(N4CCOCC4)cc3)n2)cc1	/	/	/	2	/	/	/
CCN(CC)C(=O)c1oc(=O)c2ccccc2c1-c1ccc(C)cc1	/	/	/	-7	/	/	/
C[C@H](O)[C@@H]1CN2CCc3ccc(N4CCOCC4)cc3[C@@H]2C[C@@H]1N(C)C(=O)c1cccc(Cl)c1	/	/	/	-3	/	/	/
O=C(Nc1ccc2c(c1)Cc1ccccc1-2)NC1CCCCN(Cc2cccc(Cl)c2)C1=O (stereo not given)	/	/	/	-2	/	/	/
O=C(N/N=C/c1ccc(Br)s1)c1ccccn1	-2	1	2	11*	0	14*	9.0*
O=c1/c(=C/c2ccc([N+](=O)[O-])cc2)sc2n1CCCN=2	-2	2	1	8.7*	0	12*	13*
O=C(Nc1c(-c2ccc(F)cc2)nc2ncccn12)C1CC1	/	/	/	-2	/	/	/
C[C@H](O)[C@@H]1CN2CCc3ccc(N4CCOCC4)cc3[C@@H]2C[C@@H]1N(C)CC1CCCCC1	/	/	/	-1	/	/	/
Cc1ccc(-c2nc(NCCN(C)C)c3ccccc3n2)cc1	-13	2	7	13*	/	15*	2
